Experiments:
Experiment in all cases: PBM binding z-score (relative to random genomic background probes); higher = stronger binding; sequences stand for … in GC…GCGATTGACAGCGTAGAATGAAGG
[1] = tested on: RARb homodimer (NR concentration 270 nM)
Procedure, shortened: (§1)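 Ligand-free nuclear receptor dimers were applied to custom Agilent 4×180K protein-binding microarrays whose double-stranded probes carried direct-repeat seeds, single-nucleotide variants, half-site ablations and random human genomic background sequences in 34-nt variable regions. Incubation lasted 1 h. Binding z-scores were computed against the random background probes from regression-normalized fluorescence.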

[2] = tested on: RARg:RXRa (NR concentration 270 nM, RXRa partner concentration 90 nM)
Procedure, shortened: as §1

[3] = tested on: RARg homodimer (NR concentration 270 nM)
Procedure, shortened: as §1

[4] = tested on: RXRa DBDmut IVT, anti-RXR (DBD mutation: RXRa K156A/R161A, NR concentration 90 nM)
Procedure, shortened: as §1

[5] = tested on: RXRa homodimer (NR concentration 180 nM)
Procedure, shortened: as §1

[6] = tested on: THRa:RXRa (NR concentration 90 nM, RXRa partner concentration 90 nM)
Procedure, shortened: as §1

[7] = tested on: THRa homodimer (NR concentration 90 nM)
Procedure, shortened: as §1

[8] = tested on: VDR:RXRa (NR concentration 270 nM, RXRa partner concentration 90 nM)
Procedure, shortened: as §1

[9] = tested on: VDR homodimer (NR concentration 270 nM)
Procedure, shortened: as §1

Sequence	PBM binding z-score [1]	PBM binding z-score [2]	PBM binding z-score [3]	PBM binding z-score [4]	PBM binding z-score [5]	PBM binding z-score [6]	PBM binding z-score [7]	PBM binding z-score [8]	PBM binding z-score [9]
ATCTCTACGTAAAAGTTCAGTGAATCCCGAGGAT	2.42	1.57	2	0.755	0.831	0.591	0.154	1.1	1.5
CGAACGATGGCATGAGTTGATAGCAAATGCCGAT	-0.482	-0.189	-0.00968	0.0712	0.135	-0.2	-0.806	-0.111	0.233
TCTGCTACGTCAGTTGGTCAGCTAACGAGCTGCC	-0.763	-0.688	-0.884	0.0505	-0.761	-1.71	-0.995	-0.996	-1.44
TCATATAGGTAACACAGGTGAAAGTCGGCATCTA	1.12	1.13	0.999	1.73	1.55	1.36	0.518	1.49	0.493
CTCGAAAGGTCGGTTGGGGTGAGTATACGGATAA	2.88	3	2.42	1.18	2.69	4.95	1.86	3.24	1.55
ATATGTAGGTTAAGGGTTATTCAGGTTGGTTCGC	1.91	2.11	1.34	0.963	2.75	2.37	1.52	3.27	1.83
CGAACGAGGGCAAGAGTTGATAGCAAATGCCGAT	1.44	1.67	1.85	1.89	1.1	0.79	-0.443	0.703	1.07
TCTATTAGTTGAAGGGAAACCGACGAGTCCGTTT	-0.0745	-0.0691	-0.0615	1.6	0.396	-0.149	0.214	0.851	1.19
CCTAGCAGGCTAGGGTCACTCAAGCATTTCGCTT	2.67	3.35	2.35	0.61	3.65	3.64	1.81	2.72	1.07
TCTATTAGTTCAAGGGCAACCGACGAGTCCGTTT	2.81	2.08	2.62	2.6	1.58	1.92	1.36	2.38	3.41
ATCTCTAGGTAATGATAGTTCAGTGAATGCAAAT	0.921	0.493	0.864	0.246	0.462	0.79	0.35	0.849	0.644
CCGTCTGGGGCAGAAAGGTTACCATACCATCCGG	2.03	1.36	0.979	-0.795	1.37	0.782	-0.335	0.809	-0.377
AGAATGAAGTTATTAAGATCAGGGAATTGCGGTC	-0.379	-0.168	-0.0523	-0.232	0.116	-0.108	-0.315	-0.316	-0.263
ACTACTTGGTCAGCTGAGGTCACACACAATTCGG	4.44	4.3	4.38	1.76	4.45	5.04	5.43	4.74	3.73
GTACCAAGGTGCATAGGTCGTTGATGAGTAGGCG	0.393	0.769	0.407	0.546	1.3	0.111	-0.427	0.717	0.968
TAGCCTAGATCATGCGGGCCAGTATAGTGTCGGC	-1.16	-0.937	-0.627	-1	-0.796	-1.05	-1.46	-1.11	-1.14
CCTAGCAGGCCAATGTGGGTCACTCAAGGCTTGA	2.16	1.23	1.02	-0.341	1.15	2.63	-0.567	1.02	-0.0479
ACTAGCAGGCCAAGATTGGGTCACTCAAACAAAG	1.97	1.63	1.37	-0.534	0.621	1.84	0.533	0.16	0.0162
CTACCAAGGTGAACAAGTTCGTTGATTACTATTC	1.3	0.877	1.02	2.17	0.747	1.9	0.959	6.15	3.6
CCTCGGAGGACAACAGGTGGTCAGAGCTGCCAGA	0.83	0.693	1.32	-0.142	-0.432	0.397	-0.269	-0.645	-0.187
GCGACTGGGGCATCTGCAGGTTACCATAACTTAA	1.06	1.21	0.411	-0.0161	0.555	1.14	-0.146	-0.144	-0.456
ACTATTTGGTCAGCTGAGGTCACACACAATTCGG	4.69	4.24	4.48	2.02	4.4	5.09	5.11	4.64	3.67
TCTGGGAGGACACGAAAGGTCAGAGCTCGACATC	4.8	4.88	5.82	0.799	4.23	3.73	1.59	3.35	1.27
GGAACGAGGGCAAGTGGATAGCAGAGTTTGATGG	1.59	1.62	2.03	1.93	0.87	1.1	-0.000164	0.391	1.39
